PubChem BioAssay (Tox21)
A number with no mark means an inactive call. The source made the active and inactive calls. Calls follow the shape of the dose curve; as a rule, active = well fitted curve in the direction sought with a large enough effect in the repeat runs; inconclusive = weak or mixed curves; inactive = flat fitted curve, though single readings scatter.

experiment: qHTS assay to test for compound auto fluorescence at 460 nm (blue) in HEK293 cell free culture (AID 720681); conditions: cell-free medium, autofluorescence 405/460 nm (blue); series mostly up to 91.3 µM; fluorescence, % of fluorescent control: at the top concentration
Procedure, shortened: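 Blue fluorescence (Ex 405/Em 460 nm, triamterene-equivalent) was read immediately after pin transfer of compound or DMSO into medium (DMEM, 10% FBS) without cells.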
% is scaled to controls: 0 for no effect and ±100 for the full control effect.

SMILES | fluorescence, % of fluorescent control | Potency
CCCCNS(=O)(=O)c1ccc(C)cc1 | -0.119% | 
CCCCCCCCCCCCCC[N+](C)(C)C |  | inactive
O=C(Oc1ccccc1)Oc1ccccc1 | 0.167% | 
OC1CCCc2ccccc21 (centres undefined) | -0.187% | 
OC[C@H]1O[C@H](O[C@H]2O[C@H](CO)[C@@H](O)[C@H](O)[C@H]2O)[C@H](O)[C@@H](O)[C@@H]1O | 0.0928% | 
CC(C)CCCCCOC(=O)CCS | 0.0528% | 
CCC(COC(=O)CCS)(COC(=O)CCS)COC(=O)CCS | 0.0575% | 
COC(=O)Nc1nc2ccc(C(=O)c3ccccc3)cc2[nH]1 | -0.0403% [at 18.6 µM] | 
CC(=O)OCC=C(C)C | -0.0076% | 
CCCCCCOC(=O)C(C)CC (centres undefined) | 0.0276% | 
COC(=O)c1ccccc1C | 0.0399% | 
CN(C)Cc1cc(C(C)(C)C)c(O)c(C(C)(C)C)c1 | 0.0487% | 
CC/C=C\CCCCCO | -0.0427% | 
Cc1ccc(N/N=c2\c(=O)cc/c(=N\Nc3ccc(S(=O)(=O)O)cc3)c2=O)c(C)c1 | -0.794% | 
O=C(/C=C/c1ccccc1)OC/C=C/c1ccccc1 | -0.0184% | 
CCC(=O)OC(=O)CC | 0.0041% | 
COc1cc(S(=O)(=O)O)c(C)cc1N=Nc1c(O)ccc2cc(S(=O)(=O)O)ccc12 | -1.17% | 
O=[N+]([O-])c1cccc(C(F)(F)F)c1 | 0.0062% | 
CCO[Si](OCC)(OCC)OCC | 0.0049% [at 95.7 µM] | 

SMILES | fluorescence, % of fluorescent control | Potency
Cc1ccc(-c2ccccc2)cc1 | -0.0629% | 
ClCCl | -0.228% | 
CN1CCCCC1CCN1c2ccccc2Sc2ccc(S(C)=O)cc21 (centres undefined) |  | inactive
C[Si](Cl)(c1ccccc1)c1ccccc1 | -0.123% | 
NC(=S)NC(N)=S | -0.054% | 
O=C(O)[C@H](O)[C@@H](O)[C@H](O[C@@H]1O[C@H](CO)[C@H](O)[C@H](O)[C@H]1O)[C@H](O)CO | -0.0747% [at 18.6 µM] | 
CCCCN(CCCC)CC(O)c1cc(Cl)cc2c1-c1ccc(Cl)cc1/C2=C/c1ccc(Cl)cc1 (centres undefined) | -0.0637% [at 46 µM] | 
CCCCCc1ccc(Cl)cc1 | -0.175% | 
C=Cc1cccc(C)c1 | 0.133% | 
CC(C)OC(=O)C(O)(CC(=O)O)CC(=O)O | -0.127% | 
Clc1nnc(Cl)c2ccccc12 | 0.0042% | 
[Cl][Pt-2]([Cl])([Cl])[Cl] | -0.053% | 
O=S(=O)(O)c1ccc(N=Nc2c(O)ccc3ccccc23)cc1 | -1.1% | 
CCOC(=O)NNc1ccc(N(CC)CC(C)O)nn1 (centres undefined) | 1.45% [at 46 µM] | 
CC(C)(C)C1CCC(=O)CC1 | 0.0128% | 
C1CCC(SSC2CCCCC2)CC1 | 0.15% | 
CCN(CC)c1ccc2c(-c3ccc(S(=O)(=O)O)cc3S(=O)(=O)[O-])c3ccc(=[N+](CC)CC)cc-3oc2c1 | -0.208% [at 95.7 µM] | 
COc1ccc(NC(=O)CC(C)=O)cc1 | -0.0959% | 

experiment: qHTS assay to test for compound auto fluorescence at 535 nm (green) in HEK293 cell free culture (AID 720682); conditions: cell-free medium, green autofluorescence 485/535 nm; series mostly up to 91.3 µM; activity change: at the top concentration
Procedure, shortened: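 Cell-free medium (DMEM, 10% FBS) receives compound or DMSO by pintool. Plate read directly at Ex 485/Em 535 nm. Signal converted to fluorescein equivalency.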

SMILES | activity change | Potency
CCCCNS(=O)(=O)c1ccc(C)cc1 | 0.0025% | 
CCCCCCCCCCCCCC[N+](C)(C)C |  | inactive
O=C(Oc1ccccc1)Oc1ccccc1 | 0.108% | 
OC1CCCc2ccccc21 (centres undefined) | 0.0006% | 
OC[C@H]1O[C@H](O[C@H]2O[C@H](CO)[C@@H](O)[C@H](O)[C@H]2O)[C@H](O)[C@@H](O)[C@@H]1O | 0.0964% | 
CC(C)CCCCCOC(=O)CCS | 0.0448% | 
CCC(COC(=O)CCS)(COC(=O)CCS)COC(=O)CCS | 0.0057% | 
COC(=O)Nc1nc2ccc(C(=O)c3ccccc3)cc2[nH]1 | -0.0263% [at 18.6 µM, stronger effect = higher value] | 
CC(=O)OCC=C(C)C | 0.0782% | 
CCCCCCOC(=O)C(C)CC (centres undefined) | 0.152% | 
COC(=O)c1ccccc1C | 0.0776% | 
CN(C)Cc1cc(C(C)(C)C)c(O)c(C(C)(C)C)c1 | 0.0021% | 
CC/C=C\CCCCCO | -0.0069% | 
Cc1ccc(N/N=c2\c(=O)cc/c(=N\Nc3ccc(S(=O)(=O)O)cc3)c2=O)c(C)c1 | -0.436% | 
O=C(/C=C/c1ccccc1)OC/C=C/c1ccccc1 | 0.0398% | 
CCC(=O)OC(=O)CC | 0.039% | 
COc1cc(S(=O)(=O)O)c(C)cc1N=Nc1c(O)ccc2cc(S(=O)(=O)O)ccc12 | -1.65% | 
O=[N+]([O-])c1cccc(C(F)(F)F)c1 | 0.0739% | 
CCO[Si](OCC)(OCC)OCC | 0.0043% [at 95.7 µM, stronger effect = higher value] | 

SMILES | activity change | Potency
Cc1ccc(-c2ccccc2)cc1 | -0.03% | 
ClCCl | -0.0804% | 
CN1CCCCC1CCN1c2ccccc2Sc2ccc(S(C)=O)cc21 (centres undefined) |  | inactive
C[Si](Cl)(c1ccccc1)c1ccccc1 | -0.0849% | 
NC(=S)NC(N)=S | -0.0081% | 
O=C(O)[C@H](O)[C@@H](O)[C@H](O[C@@H]1O[C@H](CO)[C@H](O)[C@H](O)[C@H]1O)[C@H](O)CO | -0.0154% [at 18.6 µM, stronger effect = higher value] | 
CCCCN(CCCC)CC(O)c1cc(Cl)cc2c1-c1ccc(Cl)cc1/C2=C/c1ccc(Cl)cc1 (centres undefined) | -0.0173% [at 46 µM, stronger effect = higher value] | 
CCCCCc1ccc(Cl)cc1 | -0.0177% | 
C=Cc1cccc(C)c1 | -0.0877% | 
CC(C)OC(=O)C(O)(CC(=O)O)CC(=O)O | -0.0106% | 
Clc1nnc(Cl)c2ccccc12 | -0.0056% | 
[Cl][Pt-2]([Cl])([Cl])[Cl] | -0.0454% | 
O=S(=O)(O)c1ccc(N=Nc2c(O)ccc3ccccc23)cc1 | -0.736% | 
CCOC(=O)NNc1ccc(N(CC)CC(C)O)nn1 (centres undefined) | 0.125% [at 46 µM, stronger effect = higher value] | 
CC(C)(C)C1CCC(=O)CC1 | -0.0136% | 
C1CCC(SSC2CCCCC2)CC1 | 0.0338% | 
CCN(CC)c1ccc2c(-c3ccc(S(=O)(=O)O)cc3S(=O)(=O)[O-])c3ccc(=[N+](CC)CC)cc-3oc2c1 | 0.903% [at 95.7 µM, stronger effect = higher value] | 
COc1ccc(NC(=O)CC(C)=O)cc1 | -0.0154% | 
